# From PubChem BioAssay
# CYP2C9 inhib: inhibitors of human CYP2C9; P11712; CYP2C9 Supersomes, luciferin-H conversion, luminescence; inhibition, % at 5 µM; hit rate 20% among 96,000; AID 777;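 active = blocking of liver enzyme CYP2C9 beyond about 50% at 5 µM, limit read from the data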
# CYP2C9 activ: increases human cytochrome P450 2C9 activity; AID 1024; hit rate 1.4% among 96,000; activation factor at 5 µM; recombinant CYP2C9, luciferin-H conversion, luminescence; stronger effect = higher value; factor 1 = untreated enzyme, 0 = blocked; P11712;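 active = activation factor of 2 or more for CYP2C9 at a 5 µM dose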;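 note: 0 = sulfaphenazole-blocked wells and 1 = vehicle-only wells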
# EphB4 ephrin blk: EphB4-ephrin-B2 interaction antagonism | inhibition, % at 7 µM | hit rate 0.15% among 97,000 | AID 720 | EphB4 LBD / TNYL-RAW-Alexa532 peptide, fluorescence polarization | P54760;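 active = inhibition above the screen-wide mean inhibition plus 3 SD, cut at about 15% in these data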;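 note: 0% = DMSO wells and 100% = excess unlabeled TNYL-RAW peptide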
# CYP2C19 act: cytochrome P450 2C19 (human) activation. activation factor at 5 µM. 96,000 tested, under 10 active. recombinant CYP2C19, luciferin-H EGE luminescence; stronger effect = higher value; 0 = fully inhibited enzyme, 1 = untreated enzyme. P33261;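 active = activation factor of at least 2 at 5 µM in the primary screen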;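 note: 0 = wells with 2.5 mM tranylcypromine and 1 = vehicle-only wells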
# Target sequence (P33261 whole entry, looked up): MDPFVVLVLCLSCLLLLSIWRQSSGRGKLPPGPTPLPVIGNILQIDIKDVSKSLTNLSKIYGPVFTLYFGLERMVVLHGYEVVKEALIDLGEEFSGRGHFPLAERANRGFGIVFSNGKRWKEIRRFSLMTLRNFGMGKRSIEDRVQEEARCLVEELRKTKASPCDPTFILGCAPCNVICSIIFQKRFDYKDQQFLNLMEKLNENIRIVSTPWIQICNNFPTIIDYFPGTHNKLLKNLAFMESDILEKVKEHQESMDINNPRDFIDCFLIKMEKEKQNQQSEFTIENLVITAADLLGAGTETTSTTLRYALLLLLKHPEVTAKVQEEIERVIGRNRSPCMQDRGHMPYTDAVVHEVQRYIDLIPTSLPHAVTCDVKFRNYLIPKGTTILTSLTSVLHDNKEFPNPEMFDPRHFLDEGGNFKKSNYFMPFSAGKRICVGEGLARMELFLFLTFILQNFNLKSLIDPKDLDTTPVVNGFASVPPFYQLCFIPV
# CYP2C19 inh: human CYP2C19 inhibition. CYP2C19 Supersomes, luciferin-H EGE luminescence, 30 min. inhibition, % at 5 µM. hit rate 21% among 96,000;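 active = CYP2C19 inhibition above a set limit at 5 µM in the primary screen, cut at about 50% in these data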;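 note: plate controls were negative control wells for no effect and 2.5 mM tranylcypromine positive control for full effect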
# An asterisk follows results filed as active; . = no result given. In the library only some 27% were active in any assay of this set; here they are far more common.
SMILES,CYP2C9 inhib,CYP2C9 activ,EphB4 ephrin blk,CYP2C19 act,CYP2C19 inh
O=C(c1csc2ccccc12)N1CCN(c2ccc(Cl)c(Cl)c2)CC1,-83.8,1.8,3.0,0.7,30.9
O=C(CSc1nc(-c2ccco2)cc(C(F)(F)F)n1)N1CCN(Cc2ccccc2)CC1,67.6*,0.3,-1.3,0.2,83.3*
COc1ccc(NC(=O)c2cc3n(n2)C(C(F)(F)F)CC(c2ccc(OC)cc2)N3)cc1 (stereo not given),26.2,0.7,-5.5,0.9,12.2
Cc1ccccc1NS(=O)(=O)c1cc(C(=O)Nc2ccccc2-c2ccccc2)ccc1Cl,84.3*,0.2,-10.1,0.6,35.9
CC(C)(C)NC(=O)c1cccc(NC(=O)c2ccco2)c1,.,.,-2.2,.,.
Cc1occc1C(=O)NCCCCNC(=O)c1ccoc1C,3.3,1,1.9,1,0.7
COc1cc2[nH]c(=S)n(Cc3ccco3)c(=O)c2cc1OC,29.5,0.7,0.7,1.3,-26.6
CCOC(=O)N1CCN(S(=O)(=O)/C=C/c2ccccc2)CC1,-14.2,1.1,1.1,0.1,85.4*
CC(C)OC(=O)C1C2C=CC3(CN(C(C)c4ccc(Br)cc4)C(=O)C13)O2 (stereo not given),30.5,0.7,0.6,0.2,83.0*
Cc1cc(NC(=O)CSc2nnc(-c3ccncc3)n2N)ccc1Br,87.3*,0.1,1.0,0.5,47.8
CCN1C(=O)C(C(=O)Nc2ccc(OC)cc2)C2CC1(C)Oc1ccccc12 (stereo not given),53.5*,0.5,1.2,0.8,16.1
CC(=O)Nc1ccc(C(=O)OCC(=O)c2ccc(C)c([N+](=O)[O-])c2)cc1,50.7*,0.5,-0.9,0.7,30.5
COC(=O)C(Cc1ccc(O)cc1)NC(=O)c1ccccc1 (stereo not given),19.9,0.8,2.9,0.7,29.0
CCOc1ccc(NS(=O)(=O)c2ccc(NS(=O)(=O)c3ccccc3)cc2)cc1,95.4*,0,-5.5,0.5,54.7*
Cc1ccc(OCC(=O)Sc2ccc(C)cc2)cc1,45.8,0.5,-1.8,0.5,52.2*
O=C(NCCc1ccccc1)c1cc2ncc(Br)cn2n1,-6.2,1.1,7.9,0.9,12.3
CCc1nc(NCCCCCO)c2nnn(Cc3ccccc3F)c2n1,56.4*,0.4,0.4,0.6,44.9
CCN(CC)C(=O)C1=C(C)NC(=S)NC1c1cn(-c2ccccc2)nc1-c1ccc(Cl)cc1 (stereo not given),-22.3,1.2,-10.6,0.9,9.9
CCc1nnc(NC(=O)CSc2nc3c(c(=O)n2CC)SC(C)C3)s1 (stereo not given),-28.0,1.3,.,0.6,36.1
CCn1c(=O)cc(O)c2c(=O)n(C)c(=O)n(C)c21,43.2,0.6,1.7,1,1.9
COC(=O)c1ccccc1NC1CC(=O)N(c2c(C)cccc2C)C1=O (stereo not given),77.7*,0.2,3.2,0.7,33.9
Oc1c(C(Nc2nc3ccccc3s2)c2ccco2)ccc2cccnc12 (stereo not given),73.4*,0.3,1.7,0.7,33.5
O=C(CCCN1C(=O)c2ccccc2C1=O)NCc1cccnc1,-38.8,1.4,-0.7,1,-3.1
COc1ccc(OCCNC(=S)Nc2cccc3ccccc23)cc1,-54.3,1.5,-8.5,1,-4.3
O=C(N1CCCCC1)N1CCN(C(c2ccccc2)c2ccccc2)CC1,80.9*,0.2,2.2,0.4,56.6*
SMILES,CYP2C9 inhib,CYP2C9 activ,EphB4 ephrin blk,CYP2C19 act,CYP2C19 inh
COc1ccc(NC(=O)CSc2nnc(-c3ccco3)n2C)cc1,93.3*,0.1,.,0.1,92.5*
CC(=O)c1ccc(Oc2ccc(C(C)=O)cc2)cc1,19.9,0.8,-5.5,0.7,34.8
CCOC(=O)C1=C(C)Nc2ncnn2C1c1cccnc1 (stereo not given),8.1,0.9,-8.7,0.9,5.4
CCOC(=O)N1CCN(CC(=O)Nc2ccc(C)c(Br)c2)CC1,28.0,0.7,-6.9,0.5,51.1*
Cc1cc(-c2ccccc2)[nH]c(=O)c1S(=O)(=O)c1ccc(Cl)cc1,6.0,0.9,1.8,1.1,-7.8
O=C(CCSc1nc2cc(Cl)ccc2o1)N1CCOCC1,-17.4,1.2,-1.6,0.7,35.0
O=S(=O)(c1ccc(C2=CSC3=NCCN23)cc1)N1CCOCC1,11.2,0.9,-7.3,0.4,55.7*
Cc1ccccc1-n1nc(C)c2cc(C(=O)N3CCOCC3)sc21,-26.0,1.3,3.9,0.8,20.7
CCSc1nnc(NC(=O)c2cc(C)on2)s1,57.8*,0.4,-9.2,1,0.9
COc1cc(C)c(N)cc1C(C)C,56.8*,0.4,0.6,0.1,88.4*
